# JMJD2A Tudor = qHTS Assay for Inhibitors of JMJD2A-Tudor Domain; Lysine-specific demethylase 4A (Homo sapiens), O75164; AlphaScreen JMJD2A-Tudor / H3K4me3 peptide binding; Potency, µM (doses to about 114 µM), usual class: inhibitors; actives 4.4% (n = 390,000); AID 504339, 2011; further: nearly all actives have a fitted effect of over 50% in size
# Target sequence (O75164 whole entry, looked up, the tested form may be a part): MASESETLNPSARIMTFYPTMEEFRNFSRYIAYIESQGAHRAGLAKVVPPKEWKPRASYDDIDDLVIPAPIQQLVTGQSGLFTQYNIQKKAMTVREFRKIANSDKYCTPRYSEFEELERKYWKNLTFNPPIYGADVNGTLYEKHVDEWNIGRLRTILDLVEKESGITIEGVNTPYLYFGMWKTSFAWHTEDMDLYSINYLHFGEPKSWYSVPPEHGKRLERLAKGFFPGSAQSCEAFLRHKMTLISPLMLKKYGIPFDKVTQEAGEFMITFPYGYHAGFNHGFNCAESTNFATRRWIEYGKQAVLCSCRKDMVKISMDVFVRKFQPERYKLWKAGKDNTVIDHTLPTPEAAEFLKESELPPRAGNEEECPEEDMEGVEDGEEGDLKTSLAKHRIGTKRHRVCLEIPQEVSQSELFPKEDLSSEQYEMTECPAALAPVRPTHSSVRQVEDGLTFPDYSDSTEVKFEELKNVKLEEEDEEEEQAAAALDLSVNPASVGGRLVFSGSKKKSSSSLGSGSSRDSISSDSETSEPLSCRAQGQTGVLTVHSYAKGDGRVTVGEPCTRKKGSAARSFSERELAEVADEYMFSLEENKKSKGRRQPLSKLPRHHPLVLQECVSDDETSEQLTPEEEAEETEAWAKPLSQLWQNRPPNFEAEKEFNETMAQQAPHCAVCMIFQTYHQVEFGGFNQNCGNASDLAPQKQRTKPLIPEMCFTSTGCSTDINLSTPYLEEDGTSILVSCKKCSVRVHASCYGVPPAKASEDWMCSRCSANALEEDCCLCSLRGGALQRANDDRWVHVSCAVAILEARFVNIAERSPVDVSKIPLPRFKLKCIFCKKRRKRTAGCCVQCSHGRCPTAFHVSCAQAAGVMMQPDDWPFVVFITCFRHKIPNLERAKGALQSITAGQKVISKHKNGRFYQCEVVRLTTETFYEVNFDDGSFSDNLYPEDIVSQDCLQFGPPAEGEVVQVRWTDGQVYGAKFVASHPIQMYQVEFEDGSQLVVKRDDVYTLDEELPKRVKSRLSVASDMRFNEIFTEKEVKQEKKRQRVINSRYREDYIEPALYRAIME
# PI5P4Ka inh = qHTS for Inhibitors of phosphatidylinositol 5-phosphate 4-kinase (PI5P4K) | actives 1.2% (n = 330,000) | AID 652105, 2013 | max response, % | Phosphatidylinositol 5-phosphate 4-kinase type-2 alpha (Homo sapiens), P48426 | PI5P4Kalpha enzyme, ADP-Glo luminescence, 60 min; active compounds read low; active means max response of -50% or lower; inconclusive means between -30% and -50%; inactive means -30% or higher; further: value at the top dose of about 77 µM
#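 Quantitative HTS of the MLSMR library against PI5P4Kalpha with substrate. ATP added last at 5 microM final; room temperature, 60 minutes. Remaining ATP depleted, ADP converted and read as luminescence.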
# HP1b binding inh = HTS for Inhibitors of HP1-beta Chromodomain Interactions with Methylated Histone Tails | AlphaScreen HP1-beta / biotin-H3K9me3 peptide binding | Chromobox protein homolog 1 (Homo sapiens), P83916 | actives 0.56% (n = 390,000) | Potency, µM (titrated, usually from 114 µM), actives largely listed as inhibitors | AID 540317, 2011; further: nearly all actives have a fitted effect of over 70% in size
#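 HP1-beta protein (50 nM final) preincubated 30 min at room temperature with biotinylated H3(1-18)K9me3 peptide (50 nM) in PBS pH 7.4, 0.01% Tween-20, then compound added for 30 min. AlphaScreen streptavidin donor/nickel chelate acceptor beads (10 ug/mL final), 30 min dark, luminescence read.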
# BAZ2B block = qHTS Assay for Inhibitors of BAZ2B; Bromodomain adjacent to zinc finger domain protein 2B (Homo sapiens), Q9UIF8; AlphaScreen BAZ2B-H3K14Ac peptide displacement; Potency, µM (highest dose often 114 µM), most hits filed as inhibitors; actives 4.4% (n = 360,000); further: nearly all actives have a fitted effect of over 60% in size
#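 AlphaScreen displacement: compounds (up to 110uM) incubated 30 min at room temperature with a preformed 50 nM BAZ2B/50 nM biotinylated H3K14Ac peptide complex in PBS pH 7.4 with Tween-20. Donor and acceptor beads at 10 ug/mL final added, 20 min light-protected before reading.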
# G9a block = qHTS Assay for Inhibitors of Histone Lysine Methyltransferase G9a. Histone-lysine N-methyltransferase EHMT2 (Homo sapiens), Q96KQ7. actives 8.8% (n = 350,000). G9a H3K9 monomethylation, AlphaScreen, 2 h. Potency, µM (top dose mostly 102 µM), hits mostly inhibitors; further: nearly all actives have a fitted effect of over 75% in size
#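 AlphaScreen detection with an anti-monomethyl H3K9 antibody quantified product after a 2 h room-temperature reaction containing 500 nM biotinylated H3K9 peptide, 20 µM SAM and 20 nM enzyme, which had been preincubated 15 min with compound.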
# PLK1 PBD block = qHTS for Inhibitors of PLK1-PDB (polo-like kinase 1 - polo-box domain): Primary Screen; Plk1 PBD binding of FITC phosphopeptide, fluorescence polarization; actives 2.8% (n = 360,000); Potency, µM, hits mostly inhibitors; further: series mostly up to about 57 µM; nearly all actives have a fitted effect of over 65% in size
# A number is an active result; – = inactive; ? = inconclusive; · = no result shown; [ ] = another dose, or the depositor's remark. The list is not random: actives were taken first. Their share in the collection is about 12%. Unless noted, the call rests on the fitted dose curve; in most records, active means well fitted curve in the direction sought with a large enough effect; inconclusive means small, poorly fitted or top-dose-only effect, or another doubt; inactive means no such curve, though single readings can be large; an effect the other way counts as inactive or inconclusive.
SMILES,JMJD2A Tudor,PI5P4Ka inh,HP1b binding inh,BAZ2B block,G9a block,PLK1 PBD block
CCOC(=O)C1CCN(C(c2ccc(SC)cc2)c2c(O)cc(C)n(Cc3ccco3)c2=O)CC1 (configuration not stated),56µM,·,–,–,?,·
Cc1ccc(N2C(=O)CSC23C(=O)N(CC(=O)NC2CCCCC2)c2ccccc23)cc1 (configuration not stated),–,·,–,–,–,·
COc1ccc(NC2=NCCCCC2)cc1,–,–,–,–,·,–
Cc1ccc(S(C)(=O)=O)cc1C(=O)Nc1ccc(S(=O)(=O)Nc2nccs2)cc1,–,–,–,–,–[12.7 µM],–
CCCCCCCc1nc2nc(C)c(Br)c(=O)n2[nH]1,28.2µM,–,–,–,–,26.7µM
O=C(/C=C/c1ccc(N2CCCCC2)c([N+](=O)[O-])c1)c1ccc(S(=O)(=O)N2CCCC2)cc1,–,–,?,?,4.47µM,–
COc1ccc(Br)cc1S(=O)(=O)N1CCN(S(=O)(=O)c2ccc3c(c2)OCCO3)CC1,–,·,·,·,·,·
C=CCc1cc(C)ccc1OCCOCCN1CCN(C)CC1,7.9µM,–,?,50µM,14µM,–
O=[N+]([O-])c1ccc2[nH]c(=S)sc2c1,50.1µM,-75.0,?,·,·,–
CS(=O)(=O)N1CCC2(CCN(C(=O)Nc3cccc(C#N)c3)CC2)CC1,·,·,·,·,–[12.7 µM],·
CCOC(=O)N1CCN(C(=S)NC(=O)c2ccc(Br)cc2)CC1,–,–,–,–,50µM,–
COc1cccc(-c2nnc(NC(=O)CCS(=O)(=O)c3ccc(C)cc3)o2)c1,–,–,–,–,–,–
CCCCN1CC(N2CCN(Cc3ccccc3)CC2)CS1(=O)=O (configuration not stated),·,–,·,·,·,–
O=C(COC(=O)c1ccco1)NCCc1ccc(Cl)cc1,–,–,–,–,–[12.7 µM],–
CCOC(=O)c1c(NC(=O)c2cc(-c3ccccc3OC)on2)sc(C)c1C,–,·,?,–,2.8µM,·
COC(=O)c1c(-c2ccccc2)csc1NC(=O)C1CC=CCC1C(=O)O (configuration not stated),50µM,?,?,?,45µM,–
Cc1csc2nc(CCNS(=O)(=O)c3ccc4c(c3)OCCO4)cn12,–,–,–,–,50µM,–
CCOC(=O)c1ccc2[nH]c(CSc3nnc(-c4cccc(F)c4)n3C)cc(=O)c2c1,–,·,–,–,–,·
CN(C)c1ncnc2ccc(-c3ccc4c(c3)OCO4)cc12,·,·,·,·,–[0.501 µM],·
Cc1nn(-c2ccccc2)c(Cl)c1/C=N/NC(=O)c1[nH]ncc1Br,–,–,–,–,–,–
Cn1c2cc(B(O)O)sc2c2cnn(Cc3c(F)cccc3Cl)c(=O)c21,·,·,·,–,–[12.7 µM],·
Cc1cc(/C=C2\NC(=O)N(Cc3ccc(Cl)cc3)C2=O)c(C)n1C,–,–,–,–,16µM,–
CNC(=O)c1nc[nH]c1C(=O)NC,28µM,–,–,?,?,–
CCN(CC)c1ccc(C=Nc2ccc(C)cc2)c(O)c1,–,–,–,–,?,–
CCOCCCN1C(=O)c2[nH]nc(-c3ccccc3O)c2C1c1ccc(CC)cc1 (configuration not stated),?,·,–,–,–,·
SMILES,JMJD2A Tudor,PI5P4Ka inh,HP1b binding inh,BAZ2B block,G9a block,PLK1 PBD block
Cc1noc(C)c1-c1nccc(Nc2ccc(F)cc2)n1,·,·,·,·,–[0.501 µM],·
COc1ccc(NC(=O)C2=C(C)Nc3c(C(=O)Nc4ccc(C)cc4)cnn3C2c2cccc(Cl)c2)cc1 (configuration not stated),–,·,–,–,–,·
Cn1c(CCN2CCOCC2)nc2cc(NC(=O)COc3ccccc3)ccc21,–,–,–,–,–,–
C=CCOc1ccc(C2/C(=C(\O)c3ccc4c(c3)CC(C)O4)C(=O)C(=O)N2CCN2CCOCC2)cc1OCC (configuration not stated),35µM,–,–,79µM,20µM,?
NC(=O)CC(NC(=O)c1ccccc1)c1ccc(N2CCN(c3ccccc3)CC2)c([N+](=O)[O-])c1 (configuration not stated),–,–,–,–,·,–
CC(=O)c1ccc(NC(=O)c2cc(-c3ccc(C)s3)nc3ccccc23)cc1,–,·,–,–,–,·
COc1ccc2cc(C)c3nnc(SCC(=O)Nc4cc(OC)c(OC)cc4C(=O)O)n3c2c1,–,–,–,–,40µM,?
Cc1ccccc1CNC(=O)c1ccccc1SCC(=O)NCc1ccco1,–,–,–,–,13µM,–
COc1cc(NS(=O)(=O)c2ccc(NC(=O)c3cccc(F)c3)cc2)nc(OC)n1,–,·,–,–,–,·
CC1(C)CN(c2ccccc2)N(C(=O)c2ccc(F)cc2)C1=O,–,·,–,–,–,–
O=C(NCC(=O)N1CCCC1)c1ccc(Br)cc1,–,–,–,–,–,–
O=C(CN1CCN(c2cccc(Cl)c2)CC1)Nc1nccs1,–,–,–,?,40µM,–
O=C(Nc1nc2cc3c(cc2s1)OCCO3)C1=COCCO1,?,–,–,–,–,23.8µM
O=C(N/N=C/c1ccc(-c2ccccc2[N+](=O)[O-])o1)[C@H]1C[C@@H]1c1ccccc1,?,–,–,?,8.9µM,–
Cc1ccc(C(=O)Nc2nc(-c3ccccn3)cs2)cc1S(=O)(=O)N1CCOCC1,–,?,–,25µM,?,7.5µM
CC1CN(C(=S)NC(=O)c2ccco2)CC(C)O1 (configuration not stated),?,–,–,–,?,–

# Screening results as filed in PubChem BioAssay.
